Lassa entry inh – inhibitors of Lassa virus binding or cell entry | Lassa virus pseudotype entry inhibition, cell reporter | Potency, µM (titrated, usually from 37.9 µM), without a hit: at the top dose activity change, negative = inhibition, usual class: inhibitors | 300,000 tested, 1.2% active; calls by dose curve; tested in HEK293 cells; further: potency means the concentration at half of the fitted maximal effect; on the % scale 0 is the no-effect control and ±100 the full control effect; nearly all actives have a fitted effect of over 50% in size
HCMV antiviral – inhibitors of human cytomegalovirus; 410,000 tested, 4.5% active; HFF cells, HCMV-luciferase reporter, 72 h; hits give low values; activity change, negative = inhibition, % at 57.5 µM; in the data active means activity change below about -60%; inconclusive means no clear call, values can overlap the other calls; inactive means above about -39%; further: on the % scale 0 is the no-effect control and ±100 the full control effect
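After 16 h attachment at 37C, HFF cells received test compound and HCMV-luciferase (1 PFU/cell); reporter luminescence read 72 h later, data normalized against buffer-only and known inhibitor Salinomycin.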
Marburg entry inh – Marburg virus entry inhibition. AID 540276. 300,000 tested, 1.8% active. Marburg virus pseudotyped entry inhibition, cell reporter. Potency, µM (highest dose often 37.8 µM), inactives show top-dose activity change, negative = inhibition, most hits filed as inhibitors; calls by dose curve; tested in HEK293 cells; further: potency means the concentration at half of the fitted maximal effect; on the % scale 0 is the no-effect control and ±100 the full control effect
FMDV antiviral – blocks foot and mouth disease virus | FMDV antiviral cell-based qHTS | Potency, µM (series often up to 57.9 µM), inactives show at the top dose activity change, negative = inhibition, usual class: inhibitors | 410,000 tested, 1.2% active; calls by dose curve; tested in HEK293T cells; further: read-out not given here; potency means the concentration at half of the fitted maximal effect; on the % scale 0 is the no-effect control and ±100 the full control effect; nearly all actives have a fitted effect of over 45% in size
HCV inhibitor – HCV inhibition. Potency, µM (top dose mostly 41.8 µM), inactives show at the highest dose activity change, negative = inhibition, actives largely listed as inhibitors. Huh7.5.1 HCVcc-Cre infection, luciferase reporter, 44 h. 340,000 tested, 3.4% active; further: potency means the concentration at half of the fitted maximal effect; on the % scale 0 is the no-effect control and ±100 the full control effect
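Infectious HCVcc-Cre (~0.5 moi) was added to cells just after compound, with cells seeded 4 h earlier at 1,000 per well. Luciferase activity after 44 h culture reported infection; substrate was incubated 15 min at room temperature before reading.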
HCV confirm – confirmation of hepatitis C virus inhibitors | shares compounds with HCV inhibitor | HCVcc-Cre infectious virus cell assay, luciferase, inhibition | Potency, µM (titrated, usually from 41.8 µM), inactives show at the highest dose activity, negative = inhibition, hits mostly inhibitors | 640 tested, 78% active | AID 720575; further: potency means the concentration at half of the fitted maximal effect; nearly all actives have a fitted effect of over 80% in size
HCV host tox – counter-screen for HCV inhibitors: host cell cytotoxicity; shares compounds with HCV inhibitor; HCV host cell line cytotoxicity counterscreen; Potency, µM (doses to about 41.8 µM), inactives show at the highest dose activity change, negative = cytotoxicity, most hits filed as inhibitors; 640 tested, 22% active;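 further: potency means the concentration at half of the fitted maximal effect; 44 h compound exposure; on the % scale 0 is the no-effect control and ±100 the full control effect; nearly all actives have a fitted effect of over 55% in size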
The depositor's hits bear a star; ? = inconclusive; . = not tested or not shown; [ ] = remark or other dose. Most compounds without a hit are left out; they make up all but 7.9% or so of the library. Unless noted, the call rests on the fitted dose curve; in most records, active means well fitted curve in the direction sought with a large enough effect; inconclusive means small, poorly fitted or top-dose-only effect, or another doubt; inactive means no such curve, though single readings can be large; an effect the other way counts as inactive or inconclusive.

SMILES | Lassa entry inh | HCMV antiviral | Marburg entry inh | FMDV antiviral | HCV inhibitor | HCV confirm | HCV host tox
CCn1c2ccccc2c2cc(NC(C)=O)ccc21 | 14% | 69 | 18%[46.1 µM] | -14% | ? | . | .
CCCn1c2ccccc2c2cnn(CC(=O)Nc3cccc(C(=O)OCC)c3)c(=O)c21 | 0%[46.1 µM] | -37 | . | -17% | . | . | .
Cc1onc(-c2ccccc2Cl)c1C(=O)Nc1ccccc1C(=O)NC(C)C | ? | ? | 9.2µM* | . | 4.5µM* | 22µM* | ?
CCOc1ccccc1NC(=O)CSc1nnc(Cc2ccc(OC)cc2)c(=O)n1N | -15% | 8 | 0% | -14% | ? | 7.9µM* | 26%
COc1cccc(CNC(=O)c2c(OC)cc(=O)n3c2CCN(C(=O)c2csc(C)n2)CC3)c1 | . | . | . | 20% | . | . | .
CC(C)Oc1cccc(C(=O)C2CCCN(Cc3cnn(C(C)C)c3)C2)c1 (stereo not drawn) | -3% | -22 | -28%[46.1 µM] | -19% | ? | . | .
N#Cc1ccccc1CSc1ccc(-c2nc3ccccc3[nH]2)cn1 | -9% | -23 | ? | . | 8.9µM* | ? | 14µM*
c1ccc(Nc2nc(-c3ccncc3)nc3ccccc23)cc1 | -8% | 38 | ? | ? | ? | 5µM* | -95%
c1ccc2c(N3CCCCCC3)nc(-c3ccncc3)nc2c1 | 12% | ? | ? | ? | 8.9µM* | 0.01µM* | 18%
Fc1ccccc1Nc1nc(-c2ccncc2)nc2ccccc12 | ? | 35 | ? | ? | 2.2µM* | 8.9µM* | 30%
CNCCc1cnc[nH]1 | . | . | . | 7% | . | . | .
Cc1nc2nc(C)n(CCN3CCOCC3)c(=O)c2c(-c2cccc([N+](=O)[O-])c2)c1C(=O)CCCCCCCCCCN1CCC(c2ccccc2)(c2ccccc2)CC1 | ? | -78* | 0.5µM* | 25µM* | ? | 14µM* | ?
N#Cc1ccc(-c2cn(-c3ccccc3)c3[n+]2CCCS3)cc1 | 2% | -5 | 9%[46.1 µM] | -4% | 0% | . | .
CCCCCCCCCCn1c2c(c(=N)c3c1CCC3)CCC2 | ? | -98* | ? | 18µM* | 3.5µM* | 1.8µM* | 2.2µM*
CCN(CC)S(=O)(=O)c1ccc(OC)c(NC(=O)CSc2cc(Cl)ccc2Cl)c1 | ? | ? | ? | -3% | ? | 22µM* | 22%
CC1(C)S[C@@H]2[C@H](N3C(=O)C(c4ccccc4)NC3(C)C)C(=O)N2[C@H]1C(=O)O (stereo partly drawn) | . | . | . | 27% | . | . | .
COc1ccc(-c2cn3nc(N4CCCC(C(=O)Nc5cc(C)cc(C)c5)C4)sc3n2)cc1 (stereo not drawn) | 19%[46.1 µM] | 0 | . | 22% | . | . | .
CCc1nc(Sc2nnnn2-c2ccccc2)c2c3c(sc2n1)CCCC3 | ? | -17 | 2% | ? | ? | . | .
O=[N+]([O-])c1cc2c(cc1[N+](=O)[O-])OCCOCCOCCOCCO2 | -42% | 90 | -11% | -18% | 6.3µM* | ? | -15%
COc1ccc(NC(=O)CSC2=Nc3ccccc3C3=NC(CCC(=O)NCc4ccc(F)cc4)C(=O)N23)cc1Cl (stereo not drawn) | -12%[46.1 µM] | -15 | -1%[46.1 µM] | -16% | . | . | .
COc1cccc(NC(=O)c2oc3ccccc3c2NC(=O)C2CC2)c1 | ? | -17 | ? | -22% | ? | ? | 23%
O=C(C1=C[C@@H](c2ccc(C(F)(F)F)cc2)C[C@@H](OCc2ccc(CO)cc2)O1)N1CCN(Cc2ccc3c(c2)OCO3)CC1 | . | 5 | . | ? | ? | . | .
Cc1cc(=O)oc2c3c(cc(OCC(=O)Nc4ccc(CCO)cc4)c12)OC(C)(C)CC3 | . | 4 | . | -20% | 0.71µM* | 22µM* | 31%
CCOc1cccc(N2C(=O)/C(=C/c3ccco3)C(=O)NC2=S)c1 | . | 49 | . | -15% | -22% | . | .
COC(=O)c1ccc2c(c1)C(C)(C)C(/C=C/c1ccc(O)cc1)=[N+]2C | ? | -102* | ? | 10µM* | 2.2µM* | 5µM* | 8.9µM*
SMILES | Lassa entry inh | HCMV antiviral | Marburg entry inh | FMDV antiviral | HCV inhibitor | HCV confirm | HCV host tox
COc1ccc(S(=O)(=O)NCc2ccccn2)cc1NC(=O)c1ccc(Cl)cc1 | ? | -30 | ? | 14% | ? | . | .
O=C(Nc1nc2ccccc2[nH]1)c1ccc(S(=O)(=O)N2CCOCC2)cc1 | . | 2 | . | 14% | 28% | . | .
COc1ccc(NC(=O)C2CCCCN2N)cc1OCC(C)C (stereo not drawn) | 21% | 99 | -29% | . | ? | ? | 38%
CC(C)N1C[C@@H](Sc2ccccn2)C[C@H]1C(=O)Nc1ccc2c(c1)Nc1ccccc1CC2 | . | . | . | -6% | . | . | .
COCCn1c(=O)c(C)nc2cnc(N3CCNCC3)nc21 | . | . | . | -21% | . | . | .
Fc1ccc(C(c2nnnn2Cc2cccs2)N2CCN(C3CCCC3)CC2)cc1 (stereo not drawn) | ? | -9 | ? | ? | ? | -12% | -17%
CC1(C)CC(=O)c2c(O)cc(OCC(=O)Nc3ccc(CCO)cc3)cc2O1 | . | -25 | . | 0% | 5µM* | 14µM* | 15%
O=c1cc(N2CCN(c3ccccc3)CC2)[nH]c(=O)n1C1CCCCC1 | 22% | 13 | 4% | 2% | -4% | . | .
CC#CCOC(=O)c1c(C)nc2sc3c(c2c1N)CCC(O)C3 (stereo not drawn) | ? | ? | -38% | ? | 7.1µM* | 22µM* | ?
CCCCN(C(C)=O)c1ccc2c(c1)C1CC2CCN1C(=O)OCc1ccccc1 (stereo not drawn) | . | ? | . | 40µM* | 3.5µM* | 4µM* | 7.9µM*
N#Cc1c(N)n(CCCN2CCOCC2)c2nc3ccccc3nc12 | -25% | -36 | ? | ? | -15% | . | .
O=C(NCCN1CCCCC1)c1cc(OCC(F)(F)F)ccc1OCC(F)(F)F | -26% | 26 | -12% | -12% | -4% | . | .
COc1ccc(-n2cc(-c3ccc(C)cc3)[n+]3c2SCC3)cc1 | ? | -102* | 1.3µM* | 11µM* | ? | 13µM* | 13µM*
Cc1cnc[nH]1 | . | -22 | . | -16% | -61% | 9% | -7%
COc1cc(/C=C/c2nc(C#N)c(N3CCC(C)CC3)o2)cc(OC)c1OC | -14%[46.1 µM] | 11 | 7%[46.1 µM] | -12% | . | . | .
COc1cccc(C2Nc3ccccc3-c3nnc(SCc4ccccc4)nc3O2)c1OC (stereo not drawn) | 10%[46.1 µM] | 14 | 3%[46.1 µM] | -3% | . | . | .
C=CCNc1nc(N)c([N+](=O)[O-])c(Nc2ccccc2OC)n1 | -12%[46.1 µM] | 5 | -13%[46.1 µM] | -17% | 6.3µM* | 22µM* | 53%
O=C1c2ccccc2CN2C(=O)c3ccccc3CN12 | 1% | -21 | -6% | -6% | . | . | .
COc1ccc(NC(=O)c2cc(-c3cc(C)cc(C)c3O)n[nH]2)cc1Cl | 0% | -40 | ? | ? | 8.9µM* | 14µM* | ?
COc1ccc(CNc2cccc3[nH]c(C(F)(F)F)nc23)cc1OC | . | 2 | . | -24% | 5.6µM* | 22µM* | 3%

High-throughput results from PubChem.
